# Source: the supplement of paper PMC7366291
# Counter-ions that a name gives are not always drawn. ± gives the standard deviation of the averaged measurements.
# Test system: Danio rerio Tg(wt1b:EGFP) embryo, pronephros
# Assay: pronephric angle neck segment to proximal convoluted tubule (mean of left and right), fold change vs DMSO control; higher = larger pronephric angle
# Settings: 25 µM; exposure: 24-48 hpf
# Summary of the method: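 Dechorionated Tg(wt1b:EGFP) zebrafish embryos were treated with 25 μM compound in 0.5% DMSO, in HEPES-buffered E3 with 0.003% PTU, from 24 to 48 hpf at 28.5°C. On maximum projections of dorsal pronephros images, 16 hand-placed reference points in Fiji gave distances and angles, and values more than 2 SD from the feature mean were left out. Results are fold changes over the mean of same-day DMSO-treated embryos.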
row,Structure (SMILES),pronephric angle neck segment
1,O=C(O)Cc1sc(-c2ccccc2)nc1-c1ccc(Cl)cc1 [Fentiazac],1.75 ± 0.059
2,CCC1(c2ccccc2)NC(=O)N(C)C1=O (stereo not drawn) [Mephenytoin],1.0068 ± 0.00059
3,O=C1c2ccccc2C(=O)C1c1ccccc1 [Phenindione],0.919 ± 0.013
4,COc1cc(C(=O)OCCCN2CCCN(CCCOC(=O)c3cc(OC)c(OC)c(OC)c3)CC2)cc(OC)c1OC [Dilazep dihydrochloride],1.08 ± 0.089
5,CC=CC1=C(C(=O)O)N2C(=O)[C@@H](NC(=O)[C@H](N)c3ccc(O)cc3)[C@H]2SC1 [Cefprozil],0.965 ± 0.061
6,CCOc1ccccc1OCC1CNCCO1 (stereo not drawn) [Viloxazine hydrochloride],1.04 ± 0.062
7,CC(N/C(=N\C#N)Nc1ccncc1)C(C)(C)C (stereo not drawn) [Pinacidil],1.01 ± 0.036
8,C#C[C@]1(O)CC[C@H]2[C@@H]3CCC4=CC(=O)CC[C@@H]4[C@H]3CC[C@@]21CC [Norgestrel-(-)-D],1.03 ± 0.013
9,Oc1c(I)cc(Cl)c2cccnc12 [Clioquinol],1.59 ± 0.077
10,N[C@@H](C(=O)N[C@@H]1C(=O)N2C(C(=O)O)=C(Cl)CS[C@H]12)c1ccccc1 [Cefaclor hydrate],1.01 ± 0.028
11,CC1(C)S[C@@H]2[C@H](NC(=O)[C@H](N)c3ccccc3)C(=O)N2[C@H]1C(=O)O [Ampicillin trihydrate],1.03 ± 0.025
12,Nc1ccc(S(=O)(=O)Nc2ccc(Cl)nn2)cc1 [Sulfachloropyridazine],1.017 ± 0.0048
13,Cc1nccn1CC1CCc2c(c3ccccc3n2C)C1=O (stereo not drawn) [Ondansetron Hydrochloride],0.96132 ± 0.00094
